# The list is not random: actives were taken first. Their share in the collection is about 19%.
# HT1080 IDH1KD tx – kills HT-1080 cells with IDH1 knockdown; Potency, µM (doses to about 46.1 µM), inactives show at the top dose activity, negative = toxicity, actives largely listed as cytotoxic; 360,000 tested, 2% active; HT-1080 IDH1 knockdown viability, ATP luminescence, 48 h;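 further: potency means the concentration at half of the fitted maximal effect; 0% = DMSO wells and -100% = cell-free medium wells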
#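 Knockdown cells (IDH1KD HT-1080) received compounds 2 h after plating at 750 cells/well and were kept 48 h at 37 °C in 5% FBS RPMI. A CellTiter-Glo luminescence read gave % activity for curve fitting.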
# DT40 TDP1 no CPT – qHTS for Inhibitors of human tyrosyl-DNA phosphodiesterase 1 (TDP1): qHTS in cells in absence of CPT | Potency, µM (highest dose often 46.2 µM), for inactives: at the highest dose activity change, negative = growth inhibition, most hits filed as inhibitors | 420,000 tested, 15% active | DT40 Tdp1-/- hTDP1 cells, no CPT, ATP luminescence, 48 h | AID 686978, 2013; further: potency means the concentration at half of the fitted maximal effect; nearly all actives have a fitted effect of over 55% in size
#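 Growth kinetics read by CellTiter-Glo luminescence after ≥48 hr at 37 °C. Cells: DT40 Tdp1-/- stably carrying human TDP1, 400 per well, compound exposure in the absence of CPT (DMSO vehicle).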
# IL-1B inflam inh – blocks inflammasome-driven IL-1 beta release; THP-1 LPS/ATP IL-1B secretion, AlphaLISA, 16 h; active compounds read low; 360,000 tested, 4.7% active; activity change, % at 57.5 µM; in the data active means activity change below about -50%; inconclusive means mostly about -30% to -49%
#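 THP-1 cells pretreated 1 hr with compounds (up to 57.5 uM final), then stimulated with LPS (250 ng/mL final) plus ATP (1.25 mM final); secreted IL-1B measured by AlphaLISA after 16 hr, decreased signal indicating inhibition.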
# DT40 TDP1 CPT – DT40-hTDP1 cell growth loss with CPT. chicken DT40 Tdp1-/-;hTDP1 cells + 20 nM CPT, ATP luminescence, 48 h. Potency, µM (series often up to 46.2 µM), inactives show at the highest dose activity change, negative = growth inhibition, hits mostly inhibitors. 420,000 tested, 12% active; further: potency means the concentration at half of the fitted maximal effect; nearly all actives have a fitted effect of over 55% in size
#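 Chicken DT40 Tdp1-/- cells stably complemented with human TDP1 were seeded at 400 cells/well in medium containing 20 nM camptothecin, exposed to pin-transferred compounds, and grown at 37 °C for at least 48 hr. Viability was read as ATP luminescence.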
# HT1080-NT tox – kills 2HG-producing HT-1080-NT fibrosarcoma cells | HT-1080-NT fibrosarcoma viability, CellTiter-Glo ATP luminescence, 48 h | Potency, µM (top dose mostly 46.1 µM), without a hit: at the highest dose activity, negative = less viability, actives largely listed as cytotoxic | 360,000 tested, 1.6% active | AID 686970;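 further: NT is the 2HG producing partner of a matched IDH1 knockdown line; potency means the concentration at half of the fitted maximal effect; 0% = DMSO-treated cells and -100% = media-only wells without cells; nearly all actives have a fitted effect of over 55% in size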
#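 Luminescent CellTiter-Glo readout after 48 hours of compound exposure at 37 degrees C defined viability of HT-1080-NT cells. Activity was normalized to DMSO wells and cell-free media wells; concentration-response curves were fitted and assigned curve classes.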
# * hit, by the source's call; ? = inconclusive; / = no result shown; [ ] = another dose, or the depositor's remark. Unless noted, the call rests on the fitted dose curve; in most records, active means well fitted curve in the direction sought with a large enough effect; inconclusive means small, poorly fitted or top-dose-only effect, or another doubt; inactive means no such curve, though single readings can be large; an effect the other way counts as inactive or inconclusive. Unless noted, on the % scale 0 is the no-effect control and ±100 the full control effect.
SMILES,HT1080 IDH1KD tx,DT40 TDP1 no CPT,IL-1B inflam inh,DT40 TDP1 CPT,HT1080-NT tox
O=c1[nH]c(/C(=N\O)c2ccccc2)no1,-3.8%,14.6µM*,-16.6,?,-6.1%
CC(C)c1ccccc1NC(=O)Cn1c(/C=C/c2ccccc2)nc2ccccc21,-26.8%,?,-7.2,18.4µM*,?
CCN(c1ccccc1)S(=O)(=O)c1ccc(OC)c(OC)c1,0.9%,-14.7%,-2.4,-3.5%,13.3%
CCCC(=O)Nc1nnc(SCc2cc(=O)c3ccc(C)cc3[nH]2)s1,/,0.731µM*,/,1.46µM*,/
COc1ccc(CNC(=O)CN2C(=O)NC(C)(c3cccc4ccccc34)C2=O)cc1OC (configuration not stated),-2.4%,-22.7%,-13.3,-20.5%,-3.6%
Cc1cccc(CNC(=O)C2CCCN(S(=O)(=O)c3cn(C)cn3)C2)c1 (configuration not stated),/,-5.3%,/,-12.0%,/
CC1(C)CC(N=c2cc(-c3ccccc3)oc3ccc(Cl)cc23)CC(C)(C)N1,16.4µM*,5.8µM*,-101.7*,5.17µM*,7.31µM*
CCCCC(=O)Nc1ccc(C(=O)NCCN2CCOCC2)cc1,5.4%,-17.8%,-3.7,1.9%,9.3%
Cc1noc(/C=C/c2ccco2)c1S(=O)(=O)N1CCC(C(=O)NC(C)c2ccccc2)CC1 (configuration not stated),-2.7%,?,-14.0,-26.8%,-1.4%
CCCCNC(=O)CC1Nc2ccccc2NC1=O (configuration not stated),12.6%,-4.6%,-2.7,6.2%,5.5%
O=C(CSC1=Nc2ccccc2N=C(c2ccc(F)cc2)C1)NCc1ccc(F)cc1,/,-19.5%,/,?,/
Cc1nc(C)c(-c2csc(Nc3ccc(O)cc3C)n2)s1,6.7%,5.8µM*,-5.6,16.4µM*,3.1%
C/C=C/c1ccc(OCCCCN2CC(C)CC(C)C2)c(OC)c1 (configuration not stated),20.6µM*,?,-70.1*,?,23.1µM*
O=[N+]([O-])c1ccc(/C=C/c2ccc3cccc([N+](=O)[O-])c3n2)cc1,?,?,-2.7,-23.6%,-21.5%
CC1CCN(C(=O)c2ccc(S(=O)(=O)NCc3ccco3)cc2)CC1,24.1%,-15.3%,5.1,3.8%,16.5%
COc1cc(C(=O)NCCC2=CCCCC2)ccc1OCc1c(C)noc1C,6.3%,-18.1%,?,-26.6%,5.3%[9.24 µM]
COc1ccc(NC(=O)c2ccc(-c3nn(C)c(=O)c4ccccc34)cc2)cc1,-17.3%,2.6%,-0.4,3.4%,0.0%
CC(C)(C)c1ccc(NC(=O)COC(=O)c2ccccc2OCC(=O)Nc2ccc(Br)cc2)cc1,/,?,/,15.8µM*,/
Cn1nc(C(=O)OCC(=O)Nc2ccc(C(N)=O)cc2)c2ccccc2c1=O,9.2%,-15.6%,25.3,-21.7%,16.2%
CNC(=O)COc1ccccc1C(=O)Nc1ccc2c(c1)oc1ccccc12,?,?,-69.3*,-28.7%,-22.1%
CCc1ccc(C(=O)COC(=O)c2cc([N+](=O)[O-])ccc2N2CCOCC2)cc1,8.2µM*,18.4µM*,-14.5,?,9.2µM*
CCN(CC(=O)Nc1ccc(NC(C)=O)cc1)C(=O)CN1C(=O)NC2(CCCC2)C1=O,3.8%,-6.0%,8.1,7.1%,4.0%
O=C(CSc1ncnc2nc[nH]c12)Nc1ccccc1C(F)(F)F,-6.5%,-19.1%,24.7,-16.4%,-6.0%
CCOC(=O)c1c(C)[nH]c(C)c1S(=O)(=O)N1CCCC(C(=O)Nc2ccc(OC)c(OC)c2)C1 (configuration not stated),/,-7.6%,/,-9.1%,/
O=C(CSC1=NCCS1)Nc1ccnc2ccccc12,-21.0%,9.2µM*,?,6.51µM*,?
SMILES,HT1080 IDH1KD tx,DT40 TDP1 no CPT,IL-1B inflam inh,DT40 TDP1 CPT,HT1080-NT tox
O=C(Nc1nccs1)c1cc([N+](=O)[O-])ccc1Cl,?,?,-25.5,?,?
O=C(NNc1ncc(C(F)(F)F)cc1Cl)c1c(Cl)cccc1Cl,7.31µM*,4.11µM*,19.4,4.11µM*,?
Cc1ccc(C(=O)c2c(NC(=O)CSc3nnc(N)s3)sc3c2CCCC3)cc1,-11.8%,?,-71.5*,?,-6.7%
CCc1ccc(CN(C)Cc2nc(Cc3cccc(C(F)(F)F)c3)no2)nc1,-14.0%,?,0.0,-29.4%,-4.6%
CCOc1ccc2nc(N(Cc3cccnc3)C(=O)C3CCCCC3)sc2c1,/,-23.7%,/,?,/
CCOc1cccc(C2/C(=C(/O)c3ccc4c(c3)CC(C)O4)C(=O)C(=O)N2Cc2cccnc2)c1 (configuration not stated),21.9%,19.9%,28.3,-5.1%,7.6%
Cc1cc(C)c2c(=O)n(CC(=O)NCCCN3CCOCC3)sc2n1,-10.6%,6.51µM*,-97.3*,4.11µM*,3.5%
Cc1ccc(C)c(NC(=O)CSc2n[nH]c(-c3ccccn3)n2)c1,?,18.4µM*,60.2,23.1µM*,-20.5%
COc1ccc(-c2nc(Cn3c(SCc4ccc(F)cc4)nc4cccnc43)c(C)o2)cc1,/,2.59µM*,/,2.91µM*,/
O=[N+]([O-])c1ccc(Sc2cc[n+]([O-])c3ccccc23)c([N+](=O)[O-])c1,18.4µM*,2.06µM*,-108.2*,2.59µM*,16.4µM*
COc1ccc(NC(=O)C(C)N2CCN(C)CC2)cc1 (configuration not stated),9.3%,1.8%,31.3,-5.8%,19.4%
Cc1cccc(OCCCC(=O)Nc2ccc(S(=O)(=O)Nc3nccs3)cc2)c1C,-19.2%,-21.8%,-1.0,-9.8%,-14.9%
Cc1ccc(NC(=O)CCS(=O)(=O)c2ccccc2)cc1S(=O)(=O)N1CCCCCC1,-12.8%,?,-3.2,?,-18.9%
CCOC(=O)C1CCN(C(=O)c2ccc(-n3ccc4ccccc43)s2)CC1,/,20.6µM*,/,?,/

# Bioassay records (PubChem)
